# Experimental data: a collection of fitness landscapes (doi:10.1126/science.1257360)
# The full ranking holds about 140,000 sequences; the median of “enrichment ratio after two sorts for PhoP signalling” is about 0, and the highest 2% start at about 11. This is one part of a sample in which the highest values are shown more often than they occur.
# B1: PhoQ; a variant is named by its letters at X, in order, P23837 (parent)
# chain: MKKLLRLFFPLSLRVRFLLATAAVVLVLSLAYGMVALIGYSVSFDKTTFRLLRGESNLFYTLAKWENNKLHVELPENIDKQSPTMTLIYDENGQLLWAQRDVPWLMKMIQPDWLKSNGFHEIEADVNDTSLLLSGDHSIQQQLQEVREDDDDAEMTHSVAVNVYPATSRMPKLTIVVVDTIPVELKSSYMVWSWFIYVLSANLLLVIPLLWVAAWWSLRPIEALAKEVRELEEHNRELLNPATTRELTSLVRNLNRLLKSERERYDKYRTTLTDLTHSLKTPLXXLQXXLRSLRSEKMSVSDAEPVMLEQISRISQQIGYYLHRASMRGGTLLSRELHPVAPLLDNLTSALNKVYQRKGVNISLDISPEISFVGEQNDFVEVMGNVLDNACKYCLEFVEISARQTDEHLYIVVEDDGPGIPLSKREVIFDRGQRVDTLRPGQGVGLAVAREITEQYEGKIVAGESMLGGARMEVIFGRQHSAPKDE
# Variants of: B1
# Assay: enrichment ratio after two sorts for PhoP signalling (ratio (wild type AVST 3.29)); higher = more functional
# Conditions: with PhoP (E. coli)
row,Variant,enrichment ratio
1,RVHQ,≤ 0.25
2,SHNI,8.22
3,THNL,12.7
4,NHNL,≤ 0.25
5,NHNI,≤ 0.25
6,YHNL,≤ 0.25
7,THNI,14.1
8,YPKW,≤ 0.25
9,AGAF,3.66
10,TPRL,≤ 0.25
11,AIGI,11.8
12,YTGI,≤ 0.25
13,AGFP,≤ 0.25
14,MTGI,11.7
15,AGGI,12.9
16,AHGI,≤ 0.25
17,ANGI,22.1
18,MTGD,≤ 0.25
19,GHGI,≤ 0.25
20,ANHA,≤ 0.25
21,GNGI,≤ 0.25
22,VHGI,≤ 0.25
23,IIYR,≤ 0.25
24,DKAR,≤ 0.25
25,LMEW,≤ 0.25
26,VFIY,≤ 0.25

row,Variant,enrichment ratio
1,MMGI,≤ 0.25
2,KCGI,≤ 0.25
3,TMGI,20.6
4,TMFP,≤ 0.25
5,TSGI,12.8
6,ATGI,13.1
7,KSGI,≤ 0.25
8,ATGS,5.38
9,TTGI,9.44
10,MGHD,≤ 0.25
11,TSDS,0.648
12,FMNE,≤ 0.25
13,QEAQ,≤ 0.25
14,SEAQ,13.7
15,SLAQ,3.9
16,NEAQ,≤ 0.25
17,SRAQ,≤ 0.25
18,TEAQ,28
19,LILM,≤ 0.25
20,MPQI,≤ 0.25
21,IQHE,≤ 0.25
22,EPTW,≤ 0.25
23,KMAC,≤ 0.25
24,TMAC,28.2
25,GMAC,≤ 0.25
26,SMPC,≤ 0.25

row,Variant,enrichment ratio
1,NNAC,≤ 0.25
2,NMAC,≤ 0.25
3,SMAC,12.5
4,CMAC,23.4
5,SMTC,8.15
6,VQIW,≤ 0.25
7,NELI,≤ 0.25
8,MAEF,≤ 0.25
9,RVFY,≤ 0.25
10,SKNN,≤ 0.25
11,NLIQ,≤ 0.25
12,SALK,15.2
13,QILN,≤ 0.25
14,NALN,≤ 0.25
15,KALY,≤ 0.25
16,KYLK,≤ 0.25
17,SPLK,≤ 0.25
18,SALY,11.8
19,CALN,65
20,SALT,11.2
21,SAAT,3.66
22,NALY,≤ 0.25
23,SAVT,0.95
24,AFGW,≤ 0.25
25,DHYR,≤ 0.25
26,VAYT,≤ 0.25

row,Variant,enrichment ratio
1,QIHG,2.32
2,YSRD,≤ 0.25
3,NFVV,≤ 0.25
4,SALN,11.9
5,SAMG,5.01
6,SAMS,7.54
7,SAPA,≤ 0.25
8,KALN,≤ 0.25
9,SALA,5.84
10,SAMK,17.9
11,SALS,11.5
12,SACN,9.88
13,SYEW,≤ 0.25
14,PEIY,≤ 0.25
15,VINR,≤ 0.25
16,ELMR,≤ 0.25
17,DFTI,≤ 0.25
18,SYMM,0.307
19,NQMM,≤ 0.25
20,SRMM,1.64
21,KFMM,≤ 0.25
22,FQMM,5.91
23,TQMM,57.7
24,SPMM,≤ 0.25
25,LCMM,26.9
26,LCWM,≤ 0.25

row,Variant,enrichment ratio
1,SEMM,32.5
2,SIMM,1.49
3,SAMM,12.7
4,PFQY,≤ 0.25
5,GAKN,≤ 0.25
6,FYYW,≤ 0.25
7,FFHN,≤ 0.25
8,SYFV,≤ 0.25
9,WNTR,≤ 0.25
10,WKFY,≤ 0.25
11,EDEV,≤ 0.25
12,TFAW,≤ 0.25
13,HTHM,≤ 0.25
14,YRCS,≤ 0.25
15,RLLR,≤ 0.25
16,NGMM,≤ 0.25
17,SSMM,19.1
18,YTMM,11.8
19,STMM,18.6
20,KYMM,≤ 0.25
21,TGMM,16
22,SWMM,≤ 0.25
23,YYMM,≤ 0.25
24,RGMM,≤ 0.25
25,YAMM,3.27
26,SQMM,3.97

row,Variant,enrichment ratio
1,APTA,≤ 0.25
2,HDAK,≤ 0.25
3,NSKR,≤ 0.25
4,FYPF,≤ 0.25
5,SSWP,≤ 0.25
6,IRWL,≤ 0.25
7,QACS,≤ 0.25
8,PGDN,≤ 0.25
9,GRMN,≤ 0.25
10,NMLY,≤ 0.25
11,WIMM,≤ 0.25
12,NHMM,≤ 0.25
13,FSMM,4.33
14,FTMM,12.1
15,MTMM,59.5
16,YHMM,≤ 0.25
17,SHMM,2.18
18,GGMM,≤ 0.25
19,QPMM,≤ 0.25
20,NIMM,16
21,MMMM,≤ 0.25
22,THMM,17.6
23,PMCS,≤ 0.25
